# This is a sample that favours compounds with a hit; in the whole collection about 9% have one here.
# JMJD2A Tudor: JMJD2A Tudor domain (human) inhibition. actives 4.4% (n = 390,000). AlphaScreen JMJD2A-Tudor / H3K4me3 peptide binding. AID 504339. Potency, µM (top dose mostly 114 µM), without a hit: at the top dose activity change, negative = inhibition, usual class: inhibitors; note: potency is the fitted concentration of half-maximal effect; % is set by controls: 0 for no effect and ±100 for the full control effect; nearly all actives have a fitted effect of over 50% in size
# HP1b chromo inh: blocks HP1-beta chromodomain binding to methylated histone tails; AlphaScreen HP1-beta / biotin-H3K9me3 peptide binding; Potency, µM (series often up to 114 µM), for the others: at the highest dose activity change, negative = inhibition, most hits filed as inhibitors; actives 0.56% (n = 390,000); P83916; note: potency is the fitted concentration of half-maximal effect; nearly all actives have a fitted effect of over 70% in size
# Target sequence (P83916 whole entry, looked up): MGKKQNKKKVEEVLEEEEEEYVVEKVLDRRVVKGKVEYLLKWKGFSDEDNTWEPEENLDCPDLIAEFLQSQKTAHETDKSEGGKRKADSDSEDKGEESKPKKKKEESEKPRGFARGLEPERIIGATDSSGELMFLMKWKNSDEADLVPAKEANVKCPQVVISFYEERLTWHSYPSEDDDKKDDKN
#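 HP1-beta protein (50 nM final) preincubated 30 min at room temperature with biotinylated H3(1-18)K9me3 peptide (50 nM) in PBS pH 7.4, 0.01% Tween-20, then compound added for 30 min. AlphaScreen streptavidin donor/nickel chelate acceptor beads (10 ug/mL final), 30 min dark, luminescence read.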
# PLK1 PBD block: inhibitors of human PLK1 polo-box domain binding | P53350 | Plk1 PBD binding of FITC phosphopeptide, fluorescence polarization | Potency, µM, for inactives: max response, negative = inhibition, hits mostly inhibitors | actives 2.8% (n = 360,000); note: potency is the fitted concentration of half-maximal effect; series mostly up to about 57 µM; % is set by controls: 0 for no effect and ±100 for the full control effect; nearly all actives have a fitted effect of over 65% in size
# Target sequence (P53350 whole entry, looked up, the tested form may be a part): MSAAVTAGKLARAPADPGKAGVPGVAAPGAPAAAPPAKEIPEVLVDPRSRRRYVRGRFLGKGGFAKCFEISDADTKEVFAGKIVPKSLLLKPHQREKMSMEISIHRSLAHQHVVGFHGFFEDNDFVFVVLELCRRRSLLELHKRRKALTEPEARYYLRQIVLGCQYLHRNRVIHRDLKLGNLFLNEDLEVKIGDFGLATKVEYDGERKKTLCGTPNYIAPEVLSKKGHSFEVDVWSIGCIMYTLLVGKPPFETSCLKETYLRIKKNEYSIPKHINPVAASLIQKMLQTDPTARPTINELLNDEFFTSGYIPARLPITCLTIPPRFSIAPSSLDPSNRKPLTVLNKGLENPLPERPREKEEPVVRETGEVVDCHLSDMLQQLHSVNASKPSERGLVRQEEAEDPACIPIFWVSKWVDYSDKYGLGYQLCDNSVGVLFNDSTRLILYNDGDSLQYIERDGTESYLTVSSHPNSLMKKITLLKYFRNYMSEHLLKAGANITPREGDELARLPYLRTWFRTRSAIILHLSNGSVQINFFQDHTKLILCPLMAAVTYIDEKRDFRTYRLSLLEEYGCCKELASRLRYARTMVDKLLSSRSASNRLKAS
# G9a inh-1: blocks human histone lysine methyltransferase G9a. AID 504332. actives 8.8% (n = 350,000). Potency, µM (top dose mostly 102 µM), for inactives: at the highest dose activity, negative = inhibition, usual class: inhibitors. G9a H3K9 monomethylation, AlphaScreen, 2 h. Q96KQ7; note: potency is the fitted concentration of half-maximal effect; % is set by controls: 0 for no effect and ±100 for the full control effect; nearly all actives have a fitted effect of over 75% in size
#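 Using a bead-based AlphaScreen, monomethylated H3K9 product from 2 h room-temperature reactions (G9a 20 nM, peptide 500 nM, SAM 20 uM) was detected with 0.5 ug/mL rabbit anti-H3K9me1 antibody.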
# BAZ2B block: BAZ2B (human) inhibition | actives 4.4% (n = 360,000) | Potency, µM (top dose mostly 114 µM), for the others: at the highest dose activity change, negative = inhibition, actives largely listed as inhibitors | AlphaScreen BAZ2B-H3K14Ac peptide displacement; note: potency is the fitted concentration of half-maximal effect; % is set by controls: 0 for no effect and ±100 for the full control effect; nearly all actives have a fitted effect of over 60% in size
#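 AlphaScreen displacement of biotin-H3(5-23)K14Ac peptide (50 nM final) from BAZ2B (50 nM final) in PBS pH 7.4, 0.01% Tween-20; complex preformed 30 min RT, then compounds (top 110 uM) 30 min RT, beads 20 min dark.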
# ALOX12 inh: ALOX12 (human) lipoxygenase inhibition. purified 12hLO, xylenol orange hydroperoxide absorbance. P18054. actives 1.1% (n = 580,000). Potency, µM (highest dose often 108 µM), without a hit: top-dose activity change, negative = inhibition, most hits filed as inhibitors. AID 1671190; note: potency is the fitted concentration of half-maximal effect; % is set by controls: 0 for no effect and ±100 for the full control effect
#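 Hydroperoxide product was detected by ferrous iron/xylenol orange as the 573 to 405 nm absorbance ratio. Arachidonic acid at 40 uM (final) was turned over for 30 min at room temperature by 150 nM human 12hLO, pH 7.0 Hepes buffer, after 15 min compound preincubation.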
# JMJD2E inh: JMJD2E (human) demethylase inhibition, confirmation. shares compounds with JMJD2A Tudor. Recombinant JMJD2E, FDH-coupled NADH fluorescence (FDH is formaldehyde dehydrogenase). Potency, µM (top dose mostly 56.8 µM), without a hit: at the highest dose activity change, negative = inhibition, usual class: inhibitors. actives 93% (n = 140)
# FDH counter: counter-screen for JMJD2E inhibitors: Pseudomonas putida formaldehyde dehydrogenase | shares compounds with JMJD2A Tudor | FDH enzyme assay, NADH fluorescence kinetic | Potency, µM (titrated, usually from 56.7 µM), without a hit: at the highest dose activity, negative = inhibition, most hits filed as inhibitors | actives 10% (n = 140)
# G9a inh-2: inhibits human G9a histone lysine methyltransferase, hit confirmation; G9a H3K9 monomethylation, AlphaScreen, 2 h; Potency, µM, most hits filed as inhibitors; AID 588344; shares compounds with JMJD2A Tudor; actives 89% (n = 370); note: potency is the fitted concentration of half-maximal effect; nearly all actives have a fitted effect of over 65% in size
# TbPYK confirm: Trypanosoma brucei pyruvate kinase inhibition, cherry-pick confirmation; actives 67% (n = 890); AID 720569; recombinant TbPYK, Kinase-Glo ATP luminescence; Potency, µM (series often up to 76.9 µM), for inactives: top-dose activity change, negative = inhibition, usual class: inhibitors; shares compounds with PLK1 PBD block; note: potency is the fitted concentration of half-maximal effect; % is set by controls: 0 for no effect and ±100 for the full control effect; nearly all actives have a fitted effect of over 70% in size
# TbPYK ADP-Glo: inhibits T. brucei pyruvate kinase in orthogonal ADP-Glo assay | shares compounds with PLK1 PBD block | recombinant TbPYK, ADP-Glo luminescence, 60 min | Potency, µM (titrated, usually from 76.9 µM), inactives show at the highest dose activity change, negative = inhibition, usual class: inhibitors | actives 62% (n = 890) | AID 720584; note: potency is the fitted concentration of half-maximal effect; % is set by controls: 0 for no effect and ±100 for the full control effect; nearly all actives have a fitted effect of over 75% in size
# An asterisk follows results filed as active; ? = inconclusive; . = no result given; [ ] = dose if it differs, or a comment. Calls come from the whole dose curve; as a rule, active = well fitted curve in the direction sought with a large enough effect; inconclusive = small, poorly fitted or top-dose-only effect, or another doubt; inactive = no such curve, though single readings can be large; an effect the other way counts as inactive or inconclusive.
SMILES,JMJD2A Tudor,HP1b chromo inh,PLK1 PBD block,G9a inh-1,BAZ2B block,ALOX12 inh,G9a inh-2,others
CC(=O)Nc1ccc(N2CCCC2)cc1,-18%,9%,-9%,?,3%,-12%,6.3*,
O=C(Nc1ccc(N2CCCC2)cc1)c1cccc(-c2cc3ccccc3oc2=O)c1,28µM*,8.9µM*,2.7µM*,1.6µM*,?,11µM*,1.1*,
COc1ccc(O)c(CNc2ccccc2F)c1,-29%,3%,-4%,?,.,-17%,28*,
COc1ccc(CCN2C(=O)C=CC2=O)cc1OC,32µM*,?,6.7µM*,.,.,-12%,.,TbPYK confirm=4.5µM*;TbPYK ADP-Glo=5.6µM*
CC(C)c1ccc(CNc2ccc(N3CCOCC3)cc2)cc1,40µM*,11µM*,-10%,?,13µM*,-25%,10*,
O=C(NN=Cc1ccccc1O)C1CC1,-5%,40%,-2%,.,.,-19%,.,
Cn1c(=O)[nH]c(=O)c2c1nc(SCC(=O)O)n2Cc1ccccc1,25µM*,?,-10%,22µM*,8%,-34%,.,TbPYK confirm=?;TbPYK ADP-Glo=?
C=CCn1c(SC(F)F)nc2scc(-c3ccco3)c2c1=O,14%,-4%,-11%,-61%,-12%,-6%,.,
Cc1ccc(C(C)(C)C)cc1S(=O)(=O)N1CCC(C(=O)N2CCN(c3ccc(O)cc3)CC2)CC1,-35%,?,-10%,0.79µM*,10%,?,1.4*,
O=C(c1ccc2ncsc2c1)N1CCCCC1,-11%,44%,1%,-3%,3%,-20%,.,TbPYK confirm=?;TbPYK ADP-Glo=?
Cc1ccc2[nH]c3c(=O)n(CC(=O)NCCCN(C)Cc4ccccc4)ncc3c2c1,-15%,12%[57 µM],-3%,16%[59 µM],-14%,-15%,.,
COc1ccc(N(C(C)C(=O)Nc2cccnc2)S(C)(=O)=O)cc1 (stereo not drawn),-6%,22%,-5%,9%,1%,-22%,.,
C/C(=N\NC(=O)c1ccc(F)cc1)c1ccc(N2CCOCC2)cc1,-13%,23%,-8%,40%,-17%,9%,.,
O=C(Nc1nnc(COc2ccc(F)cc2)s1)c1cccs1,-10%,21%,-12%,26%[59 µM],-6%,?,.,
CCOC(=O)CNC(=O)CSc1nnc(-c2ccccc2)n1Cc1ccco1,45µM*,50%,-9%,?,-32%,-17%,4.5*,TbPYK confirm=2.2µM*;TbPYK ADP-Glo=1.4µM*
O=C(c1ccc(S(=O)(=O)N2CCCCC2)cc1)N1CCN(c2ccccc2)CC1,-21%,14%,0%,-5%[12.7 µM],-5%,?,.,
O=C(CSc1cn[nH]n1)Nc1cccc(C(=O)O)c1,8.9µM*,18µM*,4.2µM*,0.71µM*,-32%,3%,1.3*,TbPYK confirm=14µM*;TbPYK ADP-Glo=35µM*
CCN(c1cccc(C)c1)S(=O)(=O)c1cc2[nH]c(=O)c(=O)[nH]c2cc1C,.,.,.,.,.,427%,.,
COc1ccc(OC)c(-c2csc(NC(=O)COC(=O)C3CCC3)n2)c1,-34%,12%,-5%,?,-37%,-6%,10*,
Cc1c(N2C(=O)/C(=C/c3ccccc3)SC2=S)c(=O)n(-c2ccccc2)n1C,-22%,-6%,-10%,21%[0.501 µM],-37%,0%,.,
CCCNC(=O)c1ccc2c(=O)n3c(-c4ccc(C)cc4)csc3nc2c1,22µM*,-25%,?,?,7.1µM*,11µM*,0.56*,
CC1CCc2c(sc(NC(=O)C3CCCO3)c2C#N)C1 (stereo not drawn),-6%,28%,-17%,-1%,-4%,-14%,.,
Cc1ccc2c(c1)C(c1ccccc1)N(C(=O)c1ccc(OC(C)C)cc1)CC(=O)N2 (stereo not drawn),?,-8%,.,-2%[59 µM],-37%,3%,.,
Cc1ccnc(NC(c2cccnc2)c2ccc3cccnc3c2O)c1 (stereo not drawn),22µM*,?,?,6.3µM*,7.1µM*,?,.,JMJD2E inh=32µM*;FDH counter=?
O=C(NCc1ccccc1CN1CCCCC1)c1ccc(Cl)cc1N1CCCC1=O,?,34%,1%,1µM*,3%,?,7.9*,
SMILES,JMJD2A Tudor,HP1b chromo inh,PLK1 PBD block,G9a inh-1,BAZ2B block,ALOX12 inh,G9a inh-2,others
COC(=O)[C@@H]1Cc2c([nH]c3ccccc23)[C@H]2C[C@@H](NCCc3cnc[nH]3)C[C@@H](c3cccc(Cl)c3)N21,.,.,.,.,.,37%,.,
NC(=O)[C@@H]1CCCN1C(=O)c1ccc2oc(CCc3ccccc3)nc2c1,-9%,15%,8%,.,1%,0%,.,
O=C(CSc1cccc2cccnc12)N1CCCC1,?,?,3µM*,?,9%,-13%,.,JMJD2E inh=32µM*;FDH counter=11µM*;TbPYK confirm=?;TbPYK ADP-Glo=?
CCC(C)NC(=O)C(NC(=O)c1ccc(C)cc1)C1CCN(C(=O)C(C)C)CC1 (stereo not drawn),.,.,.,.,.,12%,.,
CC(C)(C)C(=O)Nc1ccc(N2CCCC2)cc1,-9%,26%,-3%,?,?,?,2.5*,
Cc1ccc(CNc2nc(-c3ccco3)nn2S(=O)(=O)c2ccc3ccccc3c2)cc1,-16%,5%,.,-31%[59 µM],?,?,.,
COc1ccc(C(C(O)C(=O)c2c[nH]c3ccccc23)N2CCN(c3ccc(OC)cc3)CC2)cc1 (stereo not drawn),?,?,-1%,?,61%,9%,5.6*,
Cc1ccnc(NC(=S)N2CCN(c3cccc(C(F)(F)F)c3)CC2)c1,1µM*,-13%[57 µM],-7%,1µM*,20µM*,22µM*,0.28*,TbPYK confirm=2.2µM*;TbPYK ADP-Glo=2.8µM*
COc1ccc(Br)c(C(=O)OCC(=O)N2CCC(Cc3ccccc3)CC2)c1,11%,34%,-7%,6%,29%,-12%,.,
COc1ccc(CNC(=S)Nc2ccc(-c3ccccc3)cc2)cc1,-10%,-7%,-28%,43%,3%,-15%,.,
Cc1ccc(C(=O)Nc2ccc3c(c2)CCC3)cc1,14%,71%,-25%,8%,8%,1%,.,

# Screens: PubChem BioAssay, National Center for Advancing Translational Sciences (NCATS)
